# Laboratory results as given in PubChem BioAssay (EPA / NIEHS).
# “And” between values parts separate entries of the source, which are not always exact repeats. Equal entries are not always repeated. The source made the active and inactive calls. Rule for the calls: active = hit-call score of the fitted dose curve at least 0.9, where 1 is the maximum; inactive = score below 0.9.
# Read-out: Interleukin-1 alpha (IL1a), IL1A (gene 3552)
# Test: BSK_KF3CT_IL1a: BioMAP Diversity Plus: KF3CT Assay for Interleukin-1 alpha (IL1a) Biomarker Activity (AID 2283070)
# Conditions: primary human keratinocytes with fibroblasts; actives raise or lower the signal
# Method in brief: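 Chemicals were dosed onto co-cultured human keratinocytes and foreskin fibroblasts, IL-1a was quantified by ELISA at 24 h, and activity was fitted in both directions relative to DMSO controls.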
SMILES,outcome,AC50
CCOC(=O)C(C)Oc1ccc(Oc2cnc3cc(Cl)ccc3n2)cc1 (stereo not given),inactive,
C#C[C@]1(O)CC[C@H]2[C@@H]3CCC4=CC(=O)CC[C@@H]4[C@H]3CC[C@@]21CC,inactive,
CC(C)(c1ccc(O)cc1)c1ccc(O)cc1,inactive,
COC(=O)c1ccccc1S(=O)(=O)NC(=O)Nc1nc(OC(F)F)cc(OC(F)F)n1,inactive,
S=C(S)NCCNC(=S)S.[Mn+2].[S-]C([S-])=NCCN=C([S-])[S-].[Zn+2],inactive,
CCC(O)=C1C(=O)CC(C(=O)O)CC1=O (stereo not given),inactive,
CCCCCOC(=O)COc1cc(N2C(=O)C3=C(CCCC3)C2=O)c(F)cc1Cl,inactive,
CCOC(=O)c1ccc(O)cc1,inactive,
CCCCC(CC)COC(=O)c1ccccc1C(=O)O (stereo not given),inactive,
CCOC(=O)NCCOc1ccc(Oc2ccccc2)cc1,inactive,
CCC(C)OC(=O)N1CCCCC1CCO (stereo not given),inactive,
CCNc1nc(N)nc(Cl)n1,inactive,
COC(=O)c1ccccc1C(=O)O,inactive,
COC(=O)c1cccc(C)c1S(=O)(=O)NC(=O)Nc1nc(OCC(F)(F)F)nc(N(C)C)n1,inactive,
O=C(O)C1(C(=O)Nc2ccc(Cl)cc2Cl)CC1,inactive,
Oc1ccc(C(c2ccc(O)cc2)C(Cl)(Cl)Cl)cc1,,32.9 µM (active)
N[C@@H](Cc1cc(I)c(Oc2ccc(O)c(I)c2)c(I)c1)C(=O)O,inactive,
COc1c(Cl)ccc(Cl)c1C(=O)O,inactive,
CC(C)CCCCCCc1ccc(O)cc1,,8.32 µM (active)
N#CSCSc1nc2ccccc2s1,,7.76 µM (active) and 11.4 µM (active)
